HTT cytoprotect: Huntington cell model cytoprotection by ATP luminescence | PC12 HTT-Q103 induced, cytoprotection, ATP luminescence, 40 h | AID 1471 | 230,000 compounds, 0.14% hits | Potency, µM (highest dose often 56.4 µM), actives largely listed as activators; note: nearly all actives have a fitted effect of over 45% in size
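Huntington model: PC12 line, ecdysone-inducible HTTQ103 exon1–GFP, tebufenozide 100 nM. Test articles in a dose series. Endpoint luminescence from cellular ATP.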
HepG2 viability: HepG2 cytotoxicity, counter-screen for TGF-b inhibitors | 410,000 compounds, 0.76% hits | HepG2 CAGA-GFP viability, ATP luminescence, 18 h | Potency, µM (titrated, usually from 46.1 µM), most hits filed as cytotoxic | AID 588856
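CellTiter-Glo luminescence gave cytotoxicity after 18 hours at 37 degrees C. The cells were HepG2 CAGA-GFP in 1% FBS DMEM, stimulated with 500 pg/mL TGF-beta after compound addition. %Activity was normalised to no-cell wells (complete cell-killing) and DMSO (no toxicity), and curves were fitted and classified.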
ATXN2 expr inh: ATXN2 expression inhibition | 360,000 compounds, 0.72% hits | HEK-293 ATXN2-luciferase reporter, luminescence, 24 h | Potency, µM (top dose mostly 57 µM), usual class: inhibitors; note: nearly all actives have a fitted effect of over 55% in size
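ATXN2-luciferase reporter cells (luciferase flanked by upstream and downstream ATXN2 gene portions) were treated 24 h at 37 °C with compounds at up to 57 uM. SteadyGlo luminescence gave expression; GF-AFC fluorescence gave viability.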
TGFb inhibitor: blocks TGF-b signaling; HepG2 CAGA-GFP TGF-b/SMAD3 reporter, GFP fluorescence, 18 h; TGF-beta stimulated, 500 pg/mL final; Potency, µM (top dose mostly 46.1 µM), most hits filed as inhibitors; 410,000 compounds, 1.2% hits; note: nearly all actives have a fitted effect of over 65% in size
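Using HEPG2 CAGA-GFP reporter cells at 1000 cells/well, we pinned test compounds, stimulated with recombinant TGF-beta (500 pg/mL final) and measured total well GFP after 18 h.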
HttQ103 aggreg: inhibitors of mutant huntingtin aggregate formation in PC12 cells; PC12 HttQ103-GFP aggregates, Acumen cytometry, 40 h; Potency, µM (series often up to 46.1 µM), most hits filed as inhibitors; 220,000 compounds, 1.1% hits; note: nearly all actives have a fitted effect of over 60% in size
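Huntingtin Q103 exon 1–GFP aggregates in induced PC12 cells (100 nM tebufenozide) were quantified by cytometry from lysates, with compounds dosed in titration.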
ATXN viability: cell viability loss in ATXN counter-screen | 400,000 compounds, 0.49% hits | AID 651635 | S2 cells (HEK-293 line with an ATXN2-luciferase reporter) viability, CellTiter-Fluor protease fluorescence, 24 h | Potency, µM (series often up to 56.7 µM), hits mostly cytotoxic; note: nearly all actives have a fitted effect of over 40% in size
Hits are given with their value; [ ] = another dose, or the depositor's remark. Only some compounds are listed: those with a hit (about 2.8% of all), similar ones and a draw of the others. Calls come from the whole dose curve; as a rule, active = well fitted curve in the direction sought with a large enough effect; inconclusive = small, poorly fitted or top-dose-only effect, or another doubt; inactive = no such curve, though single readings can be large; an effect the other way counts as inactive or inconclusive.

`Cc1ccc2cccnc2c1` gave HTT cytoprotect 6.3µM.
COc1ccc(CNC(=O)N2CCc3nc(Nc4cc(OC)c(OC)c(OC)c4)ncc3C2)cc1 was read as HepG2 viability inactive, ATXN2 expr inh inactive, TGFb inhibitor inactive and ATXN viability inactive.
For COc1ccc(/C=C2\CCCCC2=O)cc1 the results were HepG2 viability inactive, ATXN2 expr inh inactive, TGFb inhibitor inactive and ATXN viability inactive.
Screening C[C@H]1Cc2c(-c3ccccc3)nc3c(c2CO1)CN(C(=O)c1cc(I)ccc1F)CC3 returned HTT cytoprotect inactive[10 µM].
CCN(CC)c1ccc(NC(=O)C2COc3ccc(OC)cc3C2)c(C)c1 (stereo not drawn) was read as HepG2 viability inactive, ATXN2 expr inh inconclusive, TGFb inhibitor 8.9µM and ATXN viability inconclusive.
CCN(CC)CCNc1ccc(C)c2sc3ccc(O)cc3c(=O)c12 was read as HepG2 viability 14µM, ATXN2 expr inh inconclusive and TGFb inhibitor inconclusive.
Cc1ccc(Cn2ccnc2SCC(=O)Nc2nc3ccccc3s2)cc1 was read as HepG2 viability inactive and TGFb inhibitor 11µM.
For COc1ccc2c(Sc3ccc(Cl)cc3)c(C(=O)NCCCN3CCCCC3)[nH]c2c1 the results were HepG2 viability 16µM, ATXN2 expr inh 25µM and TGFb inhibitor inconclusive.
Screening CC(=O)c1ccc(Nc2ccc([N+](=O)[O-])c3nonc23)cc1 returned HepG2 viability inactive, TGFb inhibitor 11µM and ATXN viability inconclusive.
`COc1ccc(CN2CCCC(n3cc(C(=O)N4CCCCC4)nn3)C2)c(OC)c1OC` (stereo not drawn) gave ATXN viability inactive.
For CCN(CC)c1ccc(/C=N/N=C(N)N)c(O)c1 the results were HTT cytoprotect inactive[10 µM], HepG2 viability inactive, ATXN2 expr inh inactive, TGFb inhibitor inconclusive, HttQ103 aggreg 0.71µM and ATXN viability inactive.
Screening COc1ccc2c(c1)CC(C(=O)Nc1ccc(OC)cc1OC)CO2 (stereo not drawn) returned HepG2 viability inactive, ATXN2 expr inh inactive, TGFb inhibitor inactive and ATXN viability inactive.
Screening O=c1c(Cl)c(Cl)cnn1Cc1nnc(-c2ccc(Cl)cc2)o1 returned HTT cytoprotect inactive, HepG2 viability 11µM, ATXN2 expr inh inconclusive, TGFb inhibitor 13µM, HttQ103 aggreg inconclusive and ATXN viability inconclusive.
`Cc1onc(-c2ccccc2)c1C(=O)OCCOc1ccc([N+](=O)[O-])cc1[N+](=O)[O-]` gave HepG2 viability inactive, ATXN2 expr inh inactive, TGFb inhibitor 14µM and ATXN viability inactive.
COc1ccc([C@H]2CC(=O)C=C(c3ccc(SC)cc3)C2)cc1OC was read as HepG2 viability inactive, ATXN2 expr inh inactive, TGFb inhibitor inconclusive and ATXN viability inactive.
For COc1ccc(OCC(=O)N(Cc2cccs2)c2ccc(OC)cc2)cc1 the results were HepG2 viability inactive and TGFb inhibitor inactive.
CCCOc1ccc(C(=O)Nc2ccc(S(=O)(=O)NC3=NCCCCC3)cc2)cc1 was read as HepG2 viability 0.32µM, ATXN2 expr inh inactive, TGFb inhibitor inactive and ATXN viability inactive.
`CC(C)=CCC/C(C)=C/Cc1c(O)ccc(C(=O)/C=C/c2ccc(O)cc2)c1O` gave HepG2 viability inactive, ATXN2 expr inh inconclusive, TGFb inhibitor inconclusive, HttQ103 aggreg inactive and ATXN viability 31.6µM.
O[C@H]1CN(Cc2cccs2)[C@@H](c2ccccc2)C[C@@H]1n1cc(-c2ccc(F)cc2)nn1 was read as HepG2 viability inactive, ATXN2 expr inh inconclusive, TGFb inhibitor inconclusive and ATXN viability inconclusive.
Cc1ccccc1OCC(O)CN1CCN(CCN2C(=O)c3cccc4cccc(c34)C2=O)CC1 (stereo not drawn) was read as HTT cytoprotect inactive[10 µM], HepG2 viability inactive, ATXN2 expr inh inactive, TGFb inhibitor inactive, HttQ103 aggreg inactive and ATXN viability inconclusive.
Screening CCc1cc(-c2[nH]ncc2-c2ccc([N+](=O)[O-])cc2)c(O)cc1OC returned HepG2 viability inactive, ATXN2 expr inh inactive, TGFb inhibitor 13µM and ATXN viability inactive.
Cc1ccccc1OCCOC(=O)c1c(-c2ccccc2)noc1C was read as HepG2 viability inactive, ATXN2 expr inh inactive, TGFb inhibitor inactive and ATXN viability inactive.
`Cc1nc(NCc2ccc3nsnc3c2)sc1-c1ccn(C)n1` gave ATXN viability inactive.
For COc1ccc(/C=C/C(=O)NCC2Cc3cccc(-c4nc(C)cnc4C)c3O2)cc1OC (stereo not drawn) the results were ATXN viability inactive.
`C=C1C(=O)OC(CCCCCCCC)C1C(=O)O` (stereo not drawn) gave ATXN2 expr inh inactive.
COc1ccc2[nH]c3c(=O)n(/N=C/[C@H]4C(C)C=C(C)CC4C)c(=O)[nH]c3c2c1 (stereo partly drawn) was read as HTT cytoprotect inactive[10 µM], HepG2 viability 7.1µM, ATXN2 expr inh inconclusive, TGFb inhibitor 5µM, HttQ103 aggreg inactive and ATXN viability 13µM.
C=CC(=O)CC was read as HTT cytoprotect inactive.
CC(C)(CO)N=C1NS(=O)(=O)c2cc([N+](=O)[O-])ccc21 was read as HepG2 viability inactive, ATXN2 expr inh inactive, TGFb inhibitor inactive, HttQ103 aggreg 10µM and ATXN viability inactive.
`C=CC1=C2C=C(C3CC3)N(c3ccc(OC)cc3)C=C2C(=O)C(C)(OC(=O)c2ccco2)C1=O` (stereo not drawn) gave HTT cytoprotect inactive[10 µM].
For COc1ccc(Cl)cc1NC(=O)c1c(NCc2cccnc2)sc2c1CCC(C)C2 (stereo not drawn) the results were HepG2 viability 10µM and TGFb inhibitor 8.9µM.
Screening CCN(C(=O)COc1ncnc2sccc12)c1ccccc1 returned HTT cytoprotect 1µM, HepG2 viability inactive, ATXN2 expr inh inactive, TGFb inhibitor inactive, HttQ103 aggreg inactive and ATXN viability inactive.
Cc1ccc(-n2ncc(C(=O)NCCN3CCc4ccccc4C3)c2C2CCN(C(=O)OC(C)(C)C)CC2)c(C)c1 was read as HepG2 viability inactive, ATXN2 expr inh inconclusive and TGFb inhibitor 15.8µM.
Cc1cc(C(=O)N/N=C/c2cc(Cl)cc([N+](=O)[O-])c2O)c2ccccc2n1 was read as HTT cytoprotect inactive[10 µM], HepG2 viability inactive, ATXN2 expr inh inconclusive, TGFb inhibitor inactive, HttQ103 aggreg 16µM and ATXN viability inactive.
For Cc1[nH]n2c(=O)cc(-c3ccc([N+](=O)[O-])cc3)nc2c1-c1ccccc1 the results were HepG2 viability inactive, ATXN2 expr inh 20µM, TGFb inhibitor inconclusive and ATXN viability inconclusive.

Compound activity from PubChem.
